The source of these data is PubChem BioAssay AID588774 (The Scripps Research Institute Molecular Screening Center, 2011).

Test [1] in a line: pPAFAH inhibition and serine hydrolase selectivity, SAR follow-up, selectivity assay for pPAFAH inhibitor project, biochemical, gel-based, FP-Rh fluorescence, complex proteome, SAR compounds (AID 588774).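 On inhibition: 0% = DMSO-only band intensity and 100% = blank gel background.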 The following applies: gel-based competitive ABPP, MW 32 kDa, anti-targets inhibited, at 10 µM.
The next test relates to MW 32 kDa. Described as above. The note with it: gel-based competitive ABPP, at 10 µM, stronger effect = higher value.

The source made the active and inactive calls.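 How the source made its calls: active means target enzyme inhibited at least 50% at a set dose, and selective over every off-target enzyme by a set factor; inactive means weaker inhibition or too little selectivity.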

By inhibition is commonly meant the change of the read-out against control, counted positive when it falls. The molecule `Cc1cc(N2CCN(C(=O)n3oc4cc(Cl)ccc4c3=O)CC2)c2ccccc2n1` displayed an anti-target count in test [1] of 3. Besides, in the test with MW 32 kDa, the inhibition is 0% (inactive).

In test [1], `Cc1cc(N2CCN(C(=O)n3ncc(-c4ccc(OC(F)(F)F)cc4)n3)CC2)c2ccccc2n1` returned an anti-target count of 9. In addition, in the test with MW 32 kDa, the inhibition is 87% (inactive).

The molecule `Cc1cc(N2CCN(C(=O)n3ncc(-c4ccccc4)n3)CC2)c2ccccc2n1` displayed an anti-target count in test [1] of 9. For the same molecule, the inhibition in the test on MW 32 kDa is 72% (inactive).

Consider `Cc1cc(N2CCN(C(=O)Oc3ccc(C4CCCC4)cc3)CC2)c2ccccc2n1`, for which the anti-target count in test [1] worked out at 0. Further, in the test with MW 32 kDa, the inhibition is 0% (inactive).
